Results on 44 sequences are retold here after article PMC12820563, “FoxP3 forms a head-to-head dimer in vivo and stabilizes its multimerization on adjacent microsatellites”.

Whole data set: some 16,000 sequences, median “rpm ratio (pull-down/input)” near 0.94, cut for the highest 2% near 1.7. The entries come from a sample that favours the highest values as a whole.

The assay addresses T1, MBP-FoxP1dN (Mus musculus, UniProt P58462 326-579).
T1 sequence: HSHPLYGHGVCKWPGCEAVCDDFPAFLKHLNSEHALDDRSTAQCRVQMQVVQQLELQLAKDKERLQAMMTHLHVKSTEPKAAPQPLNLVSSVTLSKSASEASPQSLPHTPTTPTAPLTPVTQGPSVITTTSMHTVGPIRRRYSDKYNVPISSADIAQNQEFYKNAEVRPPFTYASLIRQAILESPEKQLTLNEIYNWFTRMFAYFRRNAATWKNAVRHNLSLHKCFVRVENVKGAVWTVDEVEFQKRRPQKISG
The experiment in a line: PD-seq (MBP pull-down with sequencing); 20 mM Tris-HCl pH 7.5, 100 mM NaCl, 1.5 mM MgCl2, 0.4 uM protein, 0.1 uM dsDNA library, 30 min, room temperature, amylose pull-down; high values mean tight binding. The note with it: protein: recombinant; tags: His6-MBP; chain copies: 2; dsDNA, one strand shown. In outline:
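Binding is the reads-per-million enrichment of pull-down relative to input, pooled across replicates. For this, 0.4 µM His6-MBP-tagged mouse FoxP3 or FoxP1 fragment lacking the N-terminus, made in E. coli, was incubated with 0.1 µM Klenow-filled double-stranded degenerate DNA library for 30 min at room temperature in Tris pH 7.5 buffer with NaCl and MgCl2. Complexes bound to amylose resin were washed three times before proteinase K released the DNA for PCR barcoding and Illumina sequencing.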
Turning to “GATGATTGTTCTCCCAGCTGATGAATTCCTTGTTTCGAGTAAACAAATTTTCCTAATCTTTCTGTTCAAGCGCCATCTAC”, the binding signal was 0.969 RPM ratio (pull-down/input).

For the sequence “GATGATTGTTCTCCCAGCTGATGAATTGTAAAAGTCGAGTAAACAAATTTTCCTAATCTTTCTGTTCAAGCGCCATCTAC”, the binding signal was 0.943 RPM ratio (pull-down/input).

“GATGATTGTTCTCCCAGCTGATGAATTGTATTAGTCGAGTAAACAAATTTTCCTAATCTTTCTGTTCAAGCGCCATCTAC”: the binding signal is 1.3 RPM ratio (pull-down/input).

Turning to “GATGATTGTTCTCCCAGCTGATGAATTTATCAGATCGAGTAAACAAATTTTCCTAATCTTTCTGTTCAAGCGCCATCTAC”, the binding signal is 1.03 RPM ratio (pull-down/input).

For the sequence “GATGATTGTTCTCCCAGCTGATGAATTATACTGCTCGAGTAAACAAATTTTCCTAATCTTTCTGTTCAAGCGCCATCTAC”, the binding signal was 0.951 RPM ratio (pull-down/input).

Regarding “GATGATTGTTCTCCCAGCTGATGAATTTGTTTCGTCGAGTAAACAAATTTTCCTAATCTTTCTGTTCAAGCGCCATCTAC”, the binding signal was 1.3 RPM ratio (pull-down/input).

Regarding “GATGATTGTTCTCCCAGCTGATGAATTCGGAGCATCGAGTAAACAAATTTTCCTAATCTTTCTGTTCAAGCGCCATCTAC”, the binding signal is 1 RPM ratio (pull-down/input).

“GATGATTGTTCTCCCAGCTGATGAATTTCATCTATCGAGTAAACAAATTTTCCTAATCTTTCTGTTCAAGCGCCATCTAC”: the binding signal was 0.877 RPM ratio (pull-down/input).

As for “GATGATTGTTCTCCCAGCTGATGAATTACAGTACTCGAGTAAACAAATTTTCCTAATCTTTCTGTTCAAGCGCCATCTAC”, the binding signal is 1.06 RPM ratio (pull-down/input).

Turning to “GATGATTGTTCTCCCAGCTGATGAATTTTCTTTATCGAGTAAACAAATTTTCCTAATCTTTCTGTTCAAGCGCCATCTAC”, the binding signal is 1.2 RPM ratio (pull-down/input).

For “GATGATTGTTCTCCCAGCTGATGAATTTATTTACTCGAGTAAACAAATTTTCCTAATCTTTCTGTTCAAGCGCCATCTAC”, the binding signal was 2.5 RPM ratio (pull-down/input).

Regarding “GATGATTGTTCTCCCAGCTGATGAATTTTACAAATCGAGTAAACAAATTTTCCTAATCTTTCTGTTCAAGCGCCATCTAC”, the binding signal was 1.1 RPM ratio (pull-down/input).

In the case of “GATGATTGTTCTCCCAGCTGATGAATTCTGTACCTCGAGTAAACAAATTTTCCTAATCTTTCTGTTCAAGCGCCATCTAC”, the binding signal was 0.846 RPM ratio (pull-down/input).

For “GATGATTGTTCTCCCAGCTGATGAATTAATCAACTCGAGTAAACAAATTTTCCTAATCTTTCTGTTCAAGCGCCATCTAC”, the binding signal is 1.1 RPM ratio (pull-down/input).

Take “GATGATTGTTCTCCCAGCTGATGAATTTCTCTAGTCGAGTAAACAAATTTTCCTAATCTTTCTGTTCAAGCGCCATCTAC”: the binding signal is 0.844 RPM ratio (pull-down/input).

“GATGATTGTTCTCCCAGCTGATGAATTCTTTCAATCGAGTAAACAAATTTTCCTAATCTTTCTGTTCAAGCGCCATCTAC”: the binding signal was 0.972 RPM ratio (pull-down/input).

Consider “GATGATTGTTCTCCCAGCTGATGAATTTTTGTGTTCGAGTAAACAAATTTTCCTAATCTTTCTGTTCAAGCGCCATCTAC”, for which the binding signal is 1.95 RPM ratio (pull-down/input).

For “GATGATTGTTCTCCCAGCTGATGAATTTCGCATTTCGAGTAAACAAATTTTCCTAATCTTTCTGTTCAAGCGCCATCTAC”, the binding signal was 1.28 RPM ratio (pull-down/input).

Consider “GATGATTGTTCTCCCAGCTGATGAATTGTTAGTTTCGAGTAAACAAATTTTCCTAATCTTTCTGTTCAAGCGCCATCTAC”, for which the binding signal was 1.7 RPM ratio (pull-down/input).

Turning to “GATGATTGTTCTCCCAGCTGATGAATTTTATTGATCGAGTAAACAAATTTTCCTAATCTTTCTGTTCAAGCGCCATCTAC”, the binding signal was 2.45 RPM ratio (pull-down/input).

Regarding “GATGATTGTTCTCCCAGCTGATGAATTCAAGCTCTCGAGTAAACAAATTTTCCTAATCTTTCTGTTCAAGCGCCATCTAC”, the binding signal is 0.854 RPM ratio (pull-down/input).

With “GATGATTGTTCTCCCAGCTGATGAATTGGAACGTTCGAGTAAACAAATTTTCCTAATCTTTCTGTTCAAGCGCCATCTAC”, the binding signal was 0.904 RPM ratio (pull-down/input).

As to “GATGATTGTTCTCCCAGCTGATGAATTAAATGTTTCGAGTAAACAAATTTTCCTAATCTTTCTGTTCAAGCGCCATCTAC”, the binding signal was 1.3 RPM ratio (pull-down/input).

“GATGATTGTTCTCCCAGCTGATGAATTGAGTGATTCGAGTAAACAAATTTTCCTAATCTTTCTGTTCAAGCGCCATCTAC”: the binding signal is 0.981 RPM ratio (pull-down/input).

“GATGATTGTTCTCCCAGCTGATGAATTACCCATATCGAGTAAACAAATTTTCCTAATCTTTCTGTTCAAGCGCCATCTAC”: the binding signal was 1.07 RPM ratio (pull-down/input).

“GATGATTGTTCTCCCAGCTGATGAATTTTTTTGTTCGAGTAAACAAATTTTCCTAATCTTTCTGTTCAAGCGCCATCTAC”: the binding signal was 0.971 RPM ratio (pull-down/input).

On to “GATGATTGTTCTCCCAGCTGATGAATTGTTGACGTCGAGTAAACAAATTTTCCTAATCTTTCTGTTCAAGCGCCATCTAC”, for which the binding signal is 2.22 RPM ratio (pull-down/input).

As for “GATGATTGTTCTCCCAGCTGATGAATTTAGTAAATCGAGTAAACAAATTTTCCTAATCTTTCTGTTCAAGCGCCATCTAC”, the binding signal is 1.58 RPM ratio (pull-down/input).

For the sequence “GATGATTGTTCTCCCAGCTGATGAATTCCTGTGTTCGAGTAAACAAATTTTCCTAATCTTTCTGTTCAAGCGCCATCTAC”, the binding signal was 1.26 RPM ratio (pull-down/input).

In the case of “GATGATTGTTCTCCCAGCTGATGAATTATTACTATCGAGTAAACAAATTTTCCTAATCTTTCTGTTCAAGCGCCATCTAC”, the binding signal is 1.21 RPM ratio (pull-down/input).

Regarding “GATGATTGTTCTCCCAGCTGATGAATTGTTTGTCTCGAGTAAACAAATTTTCCTAATCTTTCTGTTCAAGCGCCATCTAC”, the binding signal was 2.6 RPM ratio (pull-down/input).

Consider “GATGATTGTTCTCCCAGCTGATGAATTAGAAAGGTCGAGTAAACAAATTTTCCTAATCTTTCTGTTCAAGCGCCATCTAC”, for which the binding signal was 0.826 RPM ratio (pull-down/input).

Consider “GATGATTGTTCTCCCAGCTGATGAATTTCACCATTCGAGTAAACAAATTTTCCTAATCTTTCTGTTCAAGCGCCATCTAC”, for which the binding signal was 0.883 RPM ratio (pull-down/input).

As to “GATGATTGTTCTCCCAGCTGATGAATTTCGAATCTCGAGTAAACAAATTTTCCTAATCTTTCTGTTCAAGCGCCATCTAC”, the binding signal is 0.83 RPM ratio (pull-down/input).

For the sequence “GATGATTGTTCTCCCAGCTGATGAATTAGCGACCTCGAGTAAACAAATTTTCCTAATCTTTCTGTTCAAGCGCCATCTAC”, the binding signal is 0.762 RPM ratio (pull-down/input).

Take “GATGATTGTTCTCCCAGCTGATGAATTTTTTTCATCGAGTAAACAAATTTTCCTAATCTTTCTGTTCAAGCGCCATCTAC”: the binding signal was 1.02 RPM ratio (pull-down/input).

“GATGATTGTTCTCCCAGCTGATGAATTTGTTTGATCGAGTAAACAAATTTTCCTAATCTTTCTGTTCAAGCGCCATCTAC”: the binding signal was 1.47 RPM ratio (pull-down/input).

“GATGATTGTTCTCCCAGCTGATGAATTTTATTGTTCGAGTAAACAAATTTTCCTAATCTTTCTGTTCAAGCGCCATCTAC”: the binding signal is 2.31 RPM ratio (pull-down/input).

For “GATGATTGTTCTCCCAGCTGATGAATTACTAAGGTCGAGTAAACAAATTTTCCTAATCTTTCTGTTCAAGCGCCATCTAC”, the binding signal was 1.03 RPM ratio (pull-down/input).

“GATGATTGTTCTCCCAGCTGATGAATTTCTTGTTTCGAGTAAACAAATTTTCCTAATCTTTCTGTTCAAGCGCCATCTAC”: the binding signal is 1.14 RPM ratio (pull-down/input).

Consider “GATGATTGTTCTCCCAGCTGATGAATTTTTTGCGTCGAGTAAACAAATTTTCCTAATCTTTCTGTTCAAGCGCCATCTAC”, for which the binding signal is 1.1 RPM ratio (pull-down/input).

As for “GATGATTGTTCTCCCAGCTGATGAATTTTGTATATCGAGTAAACAAATTTTCCTAATCTTTCTGTTCAAGCGCCATCTAC”, the binding signal was 2.33 RPM ratio (pull-down/input).

“GATGATTGTTCTCCCAGCTGATGAATTTCTTTTATCGAGTAAACAAATTTTCCTAATCTTTCTGTTCAAGCGCCATCTAC”: the binding signal was 1.03 RPM ratio (pull-down/input).

Consider “GATGATTGTTCTCCCAGCTGATGAATTTCTTATCTCGAGTAAACAAATTTTCCTAATCTTTCTGTTCAAGCGCCATCTAC”, for which the binding signal is 0.829 RPM ratio (pull-down/input).
